# Bioassay records deposited in PubChem by National Center for Advancing Translational Sciences (NCATS).
# Compounds with a hit are over-represented: about 7.4% of the library has one in this group of screens.
# Rab9 promoter act: qHTS Assay for Rab9 Promoter Activators | Huh7 Rab9 promoter-luciferase reporter, luminescence, 24 h | Potency, µM (doses to about 9.22 µM), hits mostly activators | 320,000 compounds, 2.8% hits | AID 485297, 2010; also: nearly all actives have a fitted effect of over 60% in size
#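 Huh7 cells stably carrying Rab9 promoter–luciferase reporter, plated 1500 cells/well, compound added after 2 h and incubated 24 h at 37 °C; luciferase luminescence then read after 10 min with detection reagent.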
# NPC1 prom act: qHTS Assay for NPC1 Promoter Activators; Potency, µM (series often up to 9.22 µM), hits mostly activators; 320,000 compounds, 2.4% hits; Huh7 NPC1 promoter luciferase reporter, 24 h; also: nearly all actives have a fitted effect of over 60% in size
#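 Stable NPC1-promoter luciferase Huh7 line; cpd (DMSO) 24 h, 37 °C, 5% CO2; Amplite luciferase reagent 10 min RT; luminescence readout. qHTS format.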
# ELG1 genotoxic: qHTS screen for small molecules that induce genotoxicity in human embryonic kidney (HEK293T) cells expressing luciferase-tagged ELG1; HEK293T ELG1-luciferase reporter, luminescence, 16 h; Potency, µM (doses to about 46 µM), hits mostly activators; 330,000 compounds, 1.3% hits; AID 504466, 2011; also: nearly all actives have a fitted effect of over 60% in size
#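 Screening used a luciferase reporter fused to human ELG1 in HEK293T cells. Luminescence was read on a CCD plate imager after 16 hr exposure and 30 min ONE-Glo incubation.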
# FLuc counter: qHTS profiling assay for firefly luciferase inhibitor/activator using purifed enzyme and Km concentrations of substrates (counterscreen for miR-21 project); purified FLuc, Km substrates, luminescence inhibition; 360,000 compounds, 6.9% hits; AID 588342, 2011; Luciferin 4-monooxygenase (Photinus pyralis), P08659; Potency, µM (highest dose often 57.5 µM), actives largely listed as inhibitors; also: nearly all actives have a fitted effect of over 55% in size
# Target sequence (P08659 whole entry, looked up): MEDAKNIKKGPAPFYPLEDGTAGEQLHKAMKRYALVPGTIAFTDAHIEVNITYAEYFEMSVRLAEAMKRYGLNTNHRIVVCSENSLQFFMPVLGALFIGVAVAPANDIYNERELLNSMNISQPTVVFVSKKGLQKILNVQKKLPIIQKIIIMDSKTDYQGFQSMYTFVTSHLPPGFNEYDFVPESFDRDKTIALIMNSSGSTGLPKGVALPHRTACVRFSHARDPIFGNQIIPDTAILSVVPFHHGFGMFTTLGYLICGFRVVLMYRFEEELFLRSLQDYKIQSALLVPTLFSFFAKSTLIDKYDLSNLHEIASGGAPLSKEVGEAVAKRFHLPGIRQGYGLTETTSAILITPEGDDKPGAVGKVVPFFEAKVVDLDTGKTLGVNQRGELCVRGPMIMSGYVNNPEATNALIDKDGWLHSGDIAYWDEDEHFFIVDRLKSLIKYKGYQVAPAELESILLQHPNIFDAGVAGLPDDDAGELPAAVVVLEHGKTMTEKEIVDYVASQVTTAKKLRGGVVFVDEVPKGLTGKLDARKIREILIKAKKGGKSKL
#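 Purified P. pyralis luciferase (10nM final) with 10uM D-luciferin and 10uM ATP (Km levels) in 50mM Tris acetate pH 7.5, 10mM Mg acetate, 0.01% Tween-20, 0.05% BSA; qHTS 6-point titration, ~60 µM downward; luminescence read.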
# SMN2 splice up: qHTS Assay for Enhancers of SMN2 Splice Variant Expression; HEK293 SMN2-luciferase splicing reporter, luminescence, 30-36 h; Potency, µM (doses to about 46.1 µM), actives largely listed as activators; 210,000 compounds, 2.8% hits; AID 1458, 2008; also: nearly all actives have a fitted effect of over 55% in size
#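 qHTS luciferase splicing reporter: luminescence rises when SMN2 exon 7 is included in transfected HEK293 cells. Compound exposure lasted 30-36 h at 37C, with 4.5 mM final sodium butyrate as control, followed by a ONE-Glo read.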
# A number is an active result; i = inactive; ? = inconclusive; nt = no result shown. Calls follow the shape of the dose curve; as a rule, active = well fitted curve in the direction sought with a large enough effect; inconclusive = small, poorly fitted or top-dose-only effect, or another doubt; inactive = no such curve, though single readings can be large; an effect the other way counts as inactive or inconclusive.
SMILES,Rab9 promoter act,NPC1 prom act,ELG1 genotoxic,FLuc counter,SMN2 splice up
COc1ccc(CCNC(=O)COC(=O)/C=C/c2ccc3c(c2)OCO3)cc1,nt,nt,i,nt,nt
O=C(Nc1ccccc1O)c1cc(S(=O)(=O)N2CCCC2)ccc1Cl,nt,nt,nt,i,i
Cc1cc(C)c[n+](-c2[nH]c(=O)sc2/C=N/N=C(\N)[S-])c1,i,i,i,i,i
COc1ccc(NC(=O)c2ccc(Oc3ncccn3)cc2)cc1,?,i,?,16.9µM,i
CC(=O)OC[C@H]1O[C@@H](n2ncc(=O)[nH]c2=O)[C@H](OC(C)=O)[C@@H]1OC(C)=O,i,i,i,i,10µM
Cc1ccccc1C(=O)Nc1sc2c(c1C(=O)N1CCCCC1)CCC(C)C2 (stereo unspecified),nt,nt,nt,i,i
CCc1c(C(=O)NNC(=S)NC2CCCCC2)csc1C,i,i,i,i,1.58µM
CCCSCCCNC(=O)c1ccc2nc(Cc3ccccc3)oc2c1,nt,nt,nt,i,nt
O=C1NC(O)=NC1(c1ccccc1)c1ccccc1,i,i,nt,nt,i
C/C(CC(=O)Nc1ccccn1)=N\NC(=O)c1ccc(C)cc1,i,i,i,i,i
COc1cccc(C(=O)Nc2ccc(NC(=O)C(C)(C)C)cn2)c1,0.32µM,0.35µM,?,0.85µM,0.89µM
CCOC(=O)c1sc(NC(=O)c2sccc2C)cc1C,0.56µM,0.63µM,2.6µM,1.7µM,6.3µM
O=C(NCc1ccccn1)c1cn(-c2ccccc2)nc1-c1ccc(Cl)cc1,i,i,i,19µM,i
Cc1cc(C)c(NC(=O)CCCN2C(=O)COc3ccc(C)cc32)c(C)c1,nt,nt,nt,i,i
COc1cccc2[nH]c(-c3ccccn3)nc12,nt,nt,nt,nt,4µM
CCOc1ccc(CCNC(=O)C2CCN(C(=O)c3cc4sccc4n3CC)CC2)cc1OCC,nt,nt,nt,i,i
CCCC[C@H]1C[C@@H]1[C@@H]1N(C(C)=O)[C@H](c2cccc(OC)c2)CC12CC2,nt,nt,nt,nt,i
CCC(=O)N1c2ccccc2CC1C(=O)NCCCN1CCN(c2ccccc2)CC1 (stereo unspecified),nt,nt,nt,i,nt
C=CCn1cc(/C=N/NC(=O)COc2cccc3cccnc23)c2ccccc21,i,i,i,?,i
CC(=O)c1ccc(NC(=O)CSc2nc(N3CCOCC3)nc(N3CCOCC3)n2)cc1,i,i,18µM,i,nt
CN(C)c1nc(NCc2ccccc2)nc(N/N=C/c2ccc(Br)cc2)n1,i,i,i,i,i
CCc1ccccc1NC(=O)CSc1nncn2c1cc1oc(C)cc12,nt,nt,nt,i,nt
CCOC(=O)c1c(NC(=O)COC(=O)Cn2cnc3c2c(=O)n(C)c(=O)n3C)sc(C)c1CC,i,i,i,i,nt
CCN1CCN(S(=O)(=O)c2ccc(Cl)c(C(=O)NC(C)c3ccccc3Cl)c2)CC1 (stereo unspecified),i,i,i,i,nt
COCCN1Cc2cccc(C(=O)Nc3ccc4c(c3)OCCO4)c2C1=O,i,i,?,21µM,i
SMILES,Rab9 promoter act,NPC1 prom act,ELG1 genotoxic,FLuc counter,SMN2 splice up
CC(C)Cc1cc(C(=O)Nc2sc3c(c2C#N)CCCC3)no1,i,i,i,?,i
O=C(Cc1ccccc1)Nc1nnc(-c2cccs2)s1,?,?,?,i,?
CCC(Cc1ccccc1)NC(=O)c1ccc2nc(N3CCOCC3)sc2c1 (stereo unspecified),i,i,i,i,nt
CCOc1ccccc1Nc1sc(C(=O)c2ccc(Cl)cc2)c(N)c1S(=O)(=O)c1ccccc1,nt,nt,nt,i,nt
CCOC(=O)Cc1csc(NC(=O)CSc2ncnc3c2cnn3-c2ccc(OC)cc2)n1,i,i,i,8.5µM,i
O=c1c2ccccc2nnn1CSc1ccccc1F,0.891µM,1.26µM,?,2.69µM,10µM
CCN(CC)S(=O)(=O)c1nnc(NC(=O)c2ccccc2Cl)s1,nt,nt,nt,i,nt
CCC(=O)N1CCc2cc(S(=O)(=O)CCC(=O)N3CCN(c4cccc(C)c4C)CC3)ccc21,nt,nt,nt,i,i
CCOC(=O)c1sc2nc3c(cc2c1N)COC(C)(C)C3,2.51µM,2.82µM,?,6.75µM,11.2µM
COc1cc(NC(=O)CSc2nc3nc(C)c(Cc4ccccc4Cl)c(C)n3n2)cc(OC)c1,nt,nt,nt,i,nt
Cc1ccccc1Nc1nc(N)c2ccccc2n1,0.501µM,0.708µM,?,1.69µM,3.55µM
Cc1cccc(-c2noc(CSc3ccccc3)n2)c1,3.5µM,2.5µM,?,9.5µM,?
COC(=O)c1ccc(NC(=O)c2ccc(OC(C)=O)c(OC)c2)cc1,?,?,?,10.7µM,?
O=C(O)c1ccccc1-c1csc(-c2ccccc2)n1,3.98µM,?,?,15.1µM,?
Nc1nc(Nc2ccc(Cl)cc2)nc2ccccc12,0.501µM,0.631µM,?,0.426µM,nt
O=S(=O)(c1cccc2nsnc12)N1CCc2ccccc21,3.5µM,?,?,21µM,?
COc1ccc(-c2nc3sc(CCNC(=O)c4ccco4)c(C)n3n2)cc1,nt,nt,nt,21µM,nt
CC(=O)N1CCN(c2ccc(NC(=O)c3cc4ccccc4o3)cc2)CC1,i,i,i,?,nt
COCCn1c(C)cc(C(=O)COC(=O)Cc2n[nH]c(=O)c3ccccc23)c1C,?,i,i,24µM,nt
Cc1ccc(S(=O)(=O)N2CCOc3ccccc32)c(C)c1NS(C)(=O)=O,i,i,i,i,nt
CCN(CC)c1ccc(/C=N/n2c(=S)[nH]nc(C)c2=O)cc1,i,i,i,15µM,nt
Cn1cc(/C=C2\SC(=S)N(NC(=O)c3ccccc3Cl)C2=O)c2ccccc21,i,i,i,26.9µM,i
COc1cc2ccccc2cc1C(=O)Nc1ccc(C)cc1,i,i,?,3µM,nt
CC(C)(C)c1ccc(OCCn2ccccc2=O)cc1,1.12µM,1.41µM,4.61µM,5.36µM,11.2µM
CCCc1cnc(N2CCN(C(=O)c3c(-c4ccccc4)noc3C)CC2)nc1,i,i,i,i,nt
SMILES,Rab9 promoter act,NPC1 prom act,ELG1 genotoxic,FLuc counter,SMN2 splice up
CC(=O)Nc1ccc2oc(C)nc2c1,i,i,i,i,nt
COc1ccc(-c2cc(C(=O)OCC(=O)NC(C)C)c3ccccc3n2)cc1,i,i,i,6.7µM,i
CCCn1c(C)cc(C(=O)CSc2nc3ccccc3c(=O)n2Cc2ccco2)c1C,3.55µM,3.16µM,?,5.36µM,?
C/C(N)=C(/C#N)C(=O)CSc1nc2ccc(C)cc2[nH]1,1.1µM,1.4µM,?,4.8µM,10µM
O=C(Nc1nc(-c2ccccc2)cs1)c1ccccc1F,3.5µM,?,?,17µM,nt
Cc1cc(C(=O)O/N=C(\N)c2ccncc2)ccc1[N+](=O)[O-],3.2µM,?,?,17µM,nt
O=C(NCc1ccccc1CN1CCCC1)c1cccc(N2CCCC2=O)c1,i,i,i,i,nt
Cc1cc(C)cc(OCCCOc2cccc3cccnc23)c1,i,i,i,i,i
COc1ccc(NC(=O)c2ccc(NC(=O)c3ccncc3)cc2)cc1,i,i,10.3µM,i,nt
COc1cc(OC)c(OC)cc1/C=C/c1cc(C(=O)O)c2ccccc2n1,i,i,i,10.7µM,i
